Data taken from PubChem BioAssay (NCI).
“And” between values parts separate entries of the source, which are not always exact repeats. Identical values can stand only once. The panel holds about 83,000 compounds, 20% with a hit somewhere; the sample as a whole holds those more often.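 Plates (96-well) were seeded with cells, treated with compound at one concentration, and incubated for 48 hours before percent growth was determined.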 Values without a mark were called inactive. The source made the active and inactive calls. Rule for the calls: active = growth percent below 10; inactive = the rest.

Tested on: SK-MEL-2 melanoma
Experiment: NCI-60 one-dose screen, 48 h (100 = growth as untreated, 0 = no growth, -100 = all killed)
Conditions: 10 µM unless noted

SMILES	growth
C=CCN1C=CC(=O)[C@H](O[Si](C)(C)C(C)(C)C)[C@@H]1/C=C/c1ccccc1	-57% [100 µM] (active)
Cc1ccc(-c2nc3nc(-c4ccc(Cl)cc4)nc(N4CCCNCC4)c3o2)cc1	103%
CC1=C2[C@@H](CC1)[C@]1(C)O[C@@](C3CC3)(C[C@H]1OC(=O)CO)[C@H]2OC(=O)/C=C/c1ccccc1	97.2%
CCN1CCN(C(=O)[C@]23CC[C@@H](C)[C@H](C)[C@@H]2C2=CC[C@@H]4[C@@]5(C)CCC(=O)C(C)(C)[C@@H]5CC[C@@]4(C)[C@]2(C)CC3)CC1	12.3%
CCCO/N=C/c1ccccn1	116% and 94.7%
CN(C)CCN1C(=O)c2c(c3c4ccccc4n4c3c3c2c2ccccc2n3C2CC(O)C(O)C4(C)O2)C1=O (stereo unspecified)	32.6%
CCOC(=O)c1c(-c2ccc(C)cc2)c(C#N)c(=O)n(-c2cccc(C(F)(F)F)c2)c1N	116%
CCCCCCCCCCCCCCCC(=O)O[C@@H]1[C@@H](O)[C@@H](O)C([C@H](NC(=O)[C@@H]2C[C@@H](CCC)CN2C)[C@H](C)Cl)O[C@@H]1SC (stereo partly specified)	112%
O=C1/C(=C/c2cn(-c3ccccc3)nc2-c2ccccc2)SC(=S)N1c1ccc(Cl)cc1	97.4%
CN(C)CCCn1c2c(c3ccc(N4CCNCC4)cc3c1=O)C(=O)c1ccccc1-2	39.6%
CCOc1ccccc1NC(=O)c1cc2ccccc2cc1O	37.4%
COc1ccc(C/C(C)=C(/c2ccc(OCCN3CCCCCC3)cc2)c2ccc(OC(=O)c3ccccc3)cc2)cc1	97.4%

Tested on: EKVX NSCLC
Experiment: as above
Conditions: 10 µM unless noted

SMILES	growth
COc1ccc(C(=O)c2ccc(OC)c(OC)c2OC)cc1	48.1% and 39%
O=C1/C(=C/c2ccccc2)CN(C(=O)C(Cl)Cl)C/C1=C\c1ccccc1	12.2%
C=C(C)[C@@H]1CC[C@]2(C(=O)O)CC[C@]3(C)[C@H](CC[C@@H]4[C@@]5(C)CCC(N)C(C)(C)[C@@H]5CC[C@]43C)[C@@H]12 (stereo partly specified)	67.6%
N#C/C(=C\c1ccc(Br)cc1)n1nnc2c(F)cccc21	30.6%
COC1=CC(=O)C(OC)=C(O)C1=O	98.1%
CC(C)(C)c1cc(NC(=O)Nc2ccc(-c3cn4c(n3)sc3cc(OCCN5CCOCC5)ccc34)cc2)no1	47.6% and 68.4%
COc1cccc(C2C(C#N)=C(N)Oc3cc(OCCCCCC[P+](c4ccccc4)(c4ccccc4)c4ccccc4)ccc32)c1 (stereo unspecified)	-0.839% (active)
COc1ccc(-c2ccccc2)cc1-c1c(Nc2cc(Cl)cc(Cl)c2O)c(=O)c1=O	10.2%
Cc1ccc(S(=O)(=O)Nc2cc(Sc3ccccc3)c(O)c3ccccc23)cc1	116%
COC(=O)c1[nH]nc(OC)c1C1(C(C#N)c2nc3ccccc3s2)CCCc2ccccc21 (stereo unspecified)	88.5%
COc1ccc(-c2cc(-c3cccc(Cl)c3)c(C#N)c(=O)[nH]2)c(OC)c1	95.2%
Cc1nc(-n2[nH]c(=O)ccc2=O)sc1N=Nc1ccccc1	96.5%
COc1ccc(-c2csc(NC(=O)CN3CCN(CCO)CC3)n2)cc1NS(=O)(=O)c1cccc2c(N(C)C)cccc12	80.9%
COc1ccc(-c2[nH]c3ccccc3c2-c2ccc(OC)cc2)cc1	73.8%
COc1ccc(/C=N\Nc2nc(SCC(C)C)nc(-c3ccc(OC)cc3)c2C#N)cc1	35.1%
CN(C)C(=O)c1cc2cnc(Nc3ccc(-c4csc5c(=S)cc(N6CCOCC6)oc45)cc3)nc2n1C1CCCC1	12.1%
O=C(Nc1ccc2ncsc2c1)c1csc(Nc2ccc3[nH]ncc3c2)n1	58.6%
NS(=O)(=O)c1ccc(C(=O)N=Nc2c(O)[nH]c3c(F)cccc23)cc1	102%
C/C=C(\C)C(=O)N[C@H]1CC[C@]2(C)C3CC[C@@]4(C)C(CC[C@@H]4C(C)N(C)C)C3CCC2[C@H]1OC(C)=O (stereo partly specified)	-11.3% (active)
CC(=O)N1N=C(c2ccc(Nc3nc(Nc4ccc(F)cc4)nc(Nc4ccc(Cl)cc4)n3)cc2)CC1c1ccc(N(C)C)cc1 (stereo unspecified)	43.1%

SMILES	growth
ON=C1CCCCCCCC1	108%
Cc1ccc(NC(=O)c2sc3nc(C)c(C(=O)c4ccccc4)cc3c2N)cc1	72.4%
O=C(/C=C/c1ccc([N+](=O)[O-])cc1)c1ccccc1	90.8%
COc1cc(CO)cc2cc3ccccc3nc12	102%
O=C(Cc1ccc(F)cc1)c1ccccc1	113%
COc1cc(-c2[nH]ncc2Nc2ccc(Cl)cc2)cc(OC)c1OC	45.4%
CC1(Cc2ccccc2)CC2=C(C(=O)O1)C(c1ccccc1)NC(=O)N2 (stereo unspecified)	98.7%
C=CCN1C=CC(=O)[C@H](O[Si](C)(C)C(C)(C)C)[C@@H]1/C=C/c1ccccc1	-48% [100 µM] (active)
Cc1ccc(-c2nc3nc(-c4ccc(Cl)cc4)nc(N4CCCNCC4)c3o2)cc1	123%
CC1=C2[C@@H](CC1)[C@]1(C)O[C@@](C3CC3)(C[C@H]1OC(=O)CO)[C@H]2OC(=O)/C=C/c1ccccc1	87.7%
CCN1CCN(C(=O)[C@]23CC[C@@H](C)[C@H](C)[C@@H]2C2=CC[C@@H]4[C@@]5(C)CCC(=O)C(C)(C)[C@@H]5CC[C@@]4(C)[C@]2(C)CC3)CC1	28.4%
CCCO/N=C/c1ccccn1	108% and 96.8%
CN(C)CCN1C(=O)c2c(c3c4ccccc4n4c3c3c2c2ccccc2n3C2CC(O)C(O)C4(C)O2)C1=O (stereo unspecified)	46.8%
CCOC(=O)c1c(-c2ccc(C)cc2)c(C#N)c(=O)n(-c2cccc(C(F)(F)F)c2)c1N	98.8%
CCCCCCCCCCCCCCCC(=O)O[C@@H]1[C@@H](O)[C@@H](O)C([C@H](NC(=O)[C@@H]2C[C@@H](CCC)CN2C)[C@H](C)Cl)O[C@@H]1SC (stereo partly specified)	100%
O=C1/C(=C/c2cn(-c3ccccc3)nc2-c2ccccc2)SC(=S)N1c1ccc(Cl)cc1	81.9%
CN(C)CCCn1c2c(c3ccc(N4CCNCC4)cc3c1=O)C(=O)c1ccccc1-2	-39% (active)
CCOc1ccccc1NC(=O)c1cc2ccccc2cc1O	75%
COc1ccc(C/C(C)=C(/c2ccc(OCCN3CCCCCC3)cc2)c2ccc(OC(=O)c3ccccc3)cc2)cc1	93%
